From PubChem BioAssay (NCATS)
Records with an inconclusive call do not appear. Active and inactive are the calls of the source. The call rests on the fitted dose curve; in most records, active means well fitted cell-killing curve with a large enough effect; inconclusive means small, poorly fitted or top-dose-only effect; inactive means no such curve, though single readings can be large or run the other way.

assay: qHTS of pediatric cancer cell lines to identify multiple opportunities for drug repurposing: Primary screen for SJ-GBM2 cells (AID 1347091); details: SJ-GBM2 viability, CellTiter-Glo luminescence, 48 h; series mostly up to 46 µM; activity change, negative = cytotoxic: at the top concentration;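 further: plate controls were DMSO neutral control for no effect and bortezomib for full effect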
Outline: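 Viability measured as metabolically active cells via CellTiter-Glo luminescence following 48 hours of compound exposure, 11-point dilutions in confirmatory testing. 500-1,000 cells/well plated 5 hours before dosing; controls were DMSO and 2.3 µM bortezomib.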

SMILES	activity change, negative = cytotoxic
Cc1cccc(C)c1NC(=O)CN1CCCCCC1	14.9% (inactive)
CCC(Cc1c(I)cc(I)c(N)c1I)C(=O)O (stereo unspecified)	35.1% (inactive)
CC(C)CCCC(C)N (stereo unspecified)	24.3% (inactive)
O=C(Nc1ccc([N+](=O)[O-])cc1)Nc1ccc([N+](=O)[O-])cc1	10.2% (inactive)
C#C[C@]1(O)CC[C@H]2[C@@H]3CCC4=CC(=O)CC[C@@H]4[C@H]3CC[C@@]21CC	7.87% (inactive)
Cc1cccc(C)c1NC(=O)c1ccccc1C(=O)O	19.3% (inactive)
CCN(CC)CCOC(=O)C1(c2ccccc2)CCCC1	12.6% (inactive)
CC1(C)OC[C@@H]2O[C@@]3(C(=O)O)OC(C)(C)O[C@H]3[C@@H]2O1	16% (inactive)
CCCCCCCCCCCCCCCC(=O)O	16.4% (inactive)
CN1CCN(c2c(F)cc3c(=O)c(C(=O)O)cn4c3c2SCC4)CC1	53.7% (inactive)
OC[C@H]1O[C@@H](Oc2ccc(O)cc2)[C@H](O)[C@@H](O)[C@@H]1O	13.1% (inactive)
CC(=O)Nc1ccc(CC(=O)O)cc1	-2.27% (inactive)
Oc1ccccc1C=NCc1ccccc1	16.5% (inactive)
CC1CCc2c(N3CCC(O)CC3)c(F)cc3c(=O)c(C(=O)O)cn1c23 (stereo unspecified)	88.3% (inactive)

assay: qHTS of pediatric cancer cell lines to identify multiple opportunities for drug repurposing: Primary screen for A673 cells (AID 1347092); details: A673 Ewing sarcoma viability, CellTiter-Glo ATP luminescence, 48 h; series mostly up to 46 µM; activity change, negative = cytotoxic: at the top concentration; further: on the % scale 0 is the no-effect control and ±100 the full control effect; nearly all actives have a fitted effect of over 45% in size
Outline: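 Cells are plated, rested 5 h, dosed by pintool, incubated 48 h, then lysed with CellTiter-Glo and read by luminescence. DMSO is the neutral control; bortezomib at 2.3 uM final is the positive control.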

SMILES	activity change, negative = cytotoxic
CN(C)CCN1C(=O)c2ccccc2N(C)c2ccccc21	-15% (inactive)
NCCNc1cccc2ccccc12	-13.9% (inactive)
CCCCCCCC/C=C\CCCCCCCCN	-4.42% (inactive)
COc1ccc2c(c1)c1c3n2CCN(C)C3=NCC1	10.9% (inactive)
Cc1c(-c2ccccc2)oc2c(C(=O)OCCN3CCCCC3)cccc2c1=O	-20.6% (inactive)
CC[N+](C)(CC)CCOC(=O)C(O)(c1ccccc1)C1CCCCC1 (stereo unspecified)	-0.134% (inactive)
CC(=O)N[C@@H](CCC(=O)O)C(=O)O	9.9% (inactive)
Cc1cc(NS(=O)(=O)c2ccc(N)cc2)nc(C)n1	-3.56% (inactive)
O=C(O)C1(C(=O)O)CCC1.[NH2-].[NH2-].[Pt+2]	11.1% (inactive)
CC1(COc2ccc(CC3SC(=O)NC3=O)cc2)CCCCC1 (stereo unspecified)	-0.49% (inactive)
Cc1ccc(S(=O)(=O)NC(=O)NC2CCCC2)cc1	1.72% (inactive)
CCOc1cc(OCC)c(C(=O)CCC(=O)O)cc1OCC	13.2% (inactive)
COc1ccc(/C=N/NC(=O)c2ccncc2)cc1OC	-11.1% (inactive)
N=C(N)N1CCc2ccccc2C1	-18% [at 4.84 µM] (inactive)
Cc1cc(C)cc(OCC2CNC(=O)O2)c1 (stereo unspecified)	-7% (inactive)
CC(C)(C)NC[C@H](O)COc1cccc2c1CCCC2=O	-12.6% (inactive)
O=C(Nc1cccc(C2=NCCN2)c1)Nc1cccc(C2=NCCN2)c1	-21.9% [at 16.1 µM] (inactive)
CCCCCCCCCCCCCCCCO	10% (inactive)

SMILES	activity change, negative = cytotoxic
CCOC(=O)Nc1ccc2c(c1)N(C(=O)CCN1CCOCC1)c1ccccc1S2	-22.6% (inactive)
NS(=O)(=O)c1cc(C(=O)O)cc(N2CCCC2)c1Oc1ccccc1	-9.75% (inactive)
CC(CNC1CCCCC1)OC(=O)c1ccccc1 (stereo unspecified)	-17.5% (inactive)
CCCCN1C[C@H](O)[C@@H](O)[C@H](O)[C@H]1CO	-5.08% (inactive)
Cc1cccc(C)c1NC(=O)CN1CCCCCC1	6.74% (inactive)
CCC(Cc1c(I)cc(I)c(N)c1I)C(=O)O (stereo unspecified)	1.46% (inactive)
CC(C)CCCC(C)N (stereo unspecified)	-1.69% (inactive)
O=C(Nc1ccc([N+](=O)[O-])cc1)Nc1ccc([N+](=O)[O-])cc1	1.01% (inactive)
C#C[C@]1(O)CC[C@H]2[C@@H]3CCC4=CC(=O)CC[C@@H]4[C@H]3CC[C@@]21CC	-3.78% (inactive)
Cc1cccc(C)c1NC(=O)c1ccccc1C(=O)O	-0.976% (inactive)
CCN(CC)CCOC(=O)C1(c2ccccc2)CCCC1	-3.48% (inactive)
CC1(C)OC[C@@H]2O[C@@]3(C(=O)O)OC(C)(C)O[C@H]3[C@@H]2O1	12.8% (inactive)
CCCCCCCCCCCCCCCC(=O)O	11.4% (inactive)
CN1CCN(c2c(F)cc3c(=O)c(C(=O)O)cn4c3c2SCC4)CC1	-4.02% (inactive)
OC[C@H]1O[C@@H](Oc2ccc(O)cc2)[C@H](O)[C@@H](O)[C@@H]1O	-6.68% (inactive)
CC(=O)Nc1ccc(CC(=O)O)cc1	-0.408% (inactive)
Oc1ccccc1C=NCc1ccccc1	-2.48% (inactive)
CC1CCc2c(N3CCC(O)CC3)c(F)cc3c(=O)c(C(=O)O)cn1c23 (stereo unspecified)	3.24% (inactive)

assay: qHTS of pediatric cancer cell lines to identify multiple opportunities for drug repurposing: Primary screen for SK-N-MC cells (AID 1347093); details: SK-N-MC viability, CellTiter-Glo luminescence, 48 h; series mostly up to 46 µM; activity change, negative = cytotoxic: at the top concentration;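 further: plate controls were DMSO neutral control for no effect and bortezomib for full effect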
Outline: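 Metabolically active cells were quantified by ATP-dependent luminescence (CellTiter-Glo, 15 min at room temperature) following 48 h treatment. Cells had been plated at 500-1,000 per well and settled for 5 h beforehand.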

SMILES	activity change, negative = cytotoxic
CN(C)CCN1C(=O)c2ccccc2N(C)c2ccccc21	-16.4% (inactive)
NCCNc1cccc2ccccc12	-24.6% (inactive)
CCCCCCCC/C=C\CCCCCCCCN	-3.57% (inactive)
COc1ccc2c(c1)c1c3n2CCN(C)C3=NCC1	-0.802% (inactive)
Cc1c(-c2ccccc2)oc2c(C(=O)OCCN3CCCCC3)cccc2c1=O	-16.9% (inactive)
CC[N+](C)(CC)CCOC(=O)C(O)(c1ccccc1)C1CCCCC1 (stereo unspecified)	-17.3% (inactive)
CC(=O)N[C@@H](CCC(=O)O)C(=O)O	-17.8% (inactive)
Cc1cc(NS(=O)(=O)c2ccc(N)cc2)nc(C)n1	0.0555% (inactive)
O=C(O)C1(C(=O)O)CCC1.[NH2-].[NH2-].[Pt+2]	-34% (inactive)
CC1(COc2ccc(CC3SC(=O)NC3=O)cc2)CCCCC1 (stereo unspecified)	-26.2% (inactive)
Cc1ccc(S(=O)(=O)NC(=O)NC2CCCC2)cc1	-9.05% (inactive)
CCOc1cc(OCC)c(C(=O)CCC(=O)O)cc1OCC	10.3% (inactive)
COc1ccc(/C=N/NC(=O)c2ccncc2)cc1OC	15.1% (inactive)
N=C(N)N1CCc2ccccc2C1	-27.9% [at 4.84 µM] (inactive)
Cc1cc(C)cc(OCC2CNC(=O)O2)c1 (stereo unspecified)	8.72% (inactive)
CC(C)(C)NC[C@H](O)COc1cccc2c1CCCC2=O	-6.57% (inactive)
O=C(Nc1cccc(C2=NCCN2)c1)Nc1cccc(C2=NCCN2)c1	23.7% [at 16.1 µM] (inactive)
CCCCCCCCCCCCCCCCO	-14.7% (inactive)

SMILES	activity change, negative = cytotoxic
CCOC(=O)Nc1ccc2c(c1)N(C(=O)CCN1CCOCC1)c1ccccc1S2	-28% (inactive)
NS(=O)(=O)c1cc(C(=O)O)cc(N2CCCC2)c1Oc1ccccc1	-15% (inactive)
CC(CNC1CCCCC1)OC(=O)c1ccccc1 (stereo unspecified)	-28.6% (inactive)
CCCCN1C[C@H](O)[C@@H](O)[C@H](O)[C@H]1CO	-13.9% (inactive)
Cc1cccc(C)c1NC(=O)CN1CCCCCC1	-3.92% (inactive)
CCC(Cc1c(I)cc(I)c(N)c1I)C(=O)O (stereo unspecified)	-8.85% (inactive)
CC(C)CCCC(C)N (stereo unspecified)	-7.55% (inactive)
O=C(Nc1ccc([N+](=O)[O-])cc1)Nc1ccc([N+](=O)[O-])cc1	-15% (inactive)
C#C[C@]1(O)CC[C@H]2[C@@H]3CCC4=CC(=O)CC[C@@H]4[C@H]3CC[C@@]21CC	-16.4% (inactive)
Cc1cccc(C)c1NC(=O)c1ccccc1C(=O)O	-8.56% (inactive)
CCN(CC)CCOC(=O)C1(c2ccccc2)CCCC1	-13.9% (inactive)
CC1(C)OC[C@@H]2O[C@@]3(C(=O)O)OC(C)(C)O[C@H]3[C@@H]2O1	-2.63% (inactive)
CCCCCCCCCCCCCCCC(=O)O	-28.6% (inactive)
CN1CCN(c2c(F)cc3c(=O)c(C(=O)O)cn4c3c2SCC4)CC1	33.8% (inactive)
OC[C@H]1O[C@@H](Oc2ccc(O)cc2)[C@H](O)[C@@H](O)[C@@H]1O	-22% (inactive)
CC(=O)Nc1ccc(CC(=O)O)cc1	-10.9% (inactive)
Oc1ccccc1C=NCc1ccccc1	-13.8% (inactive)
CC1CCc2c(N3CCC(O)CC3)c(F)cc3c(=O)c(C(=O)O)cn1c23 (stereo unspecified)	107% (inactive)
